# Measurements taken from PubChem BioAssay (Tox21).
# Values joined by “and” are separate entries in the source; they are usually repeats but may differ in a detail not shown here. Equal values may be shown once. Records with an inconclusive call do not appear. Where a call stands in place of a potency, no number is given. The source holds several records for some structures; these can differ, active in one and inactive in another. Active and inactive are the calls of the source. Unless noted, the call rests on the fitted dose curve; in most records, active means well fitted curve in the direction sought with a large enough effect in the repeat runs; inconclusive means weak or mixed curves; inactive means no such curve, though single readings can be large; an effect the other way counts as inactive or inconclusive.
# Columns and labels:
# [1] = target: Estrogen receptor (Homo sapiens) (UniProt P03372); assay: qHTS assay to identify small molecule antagonists of the estrogen receptor alpha (ER-alpha) signaling pathway using the BG1 cell line in the presence of 0.1 nM 17-beta-estradiol (AID 1259244); further: nearly all actives have a fitted effect of over 50% in size; further: potency means the concentration at half of the fitted maximal effect
# Summary of the method: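 Luminescence after ONE-Glo (30 min, room temperature) measured ERE-luciferase activity in VM7Luc4E2 cells treated 22 h with compound and 0.1 nM final 17beta-estradiol as stimulator.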
# [2] = qHTS assay to identify small molecule HDAC inhibitors (AID 1259364);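 further: wild-type HCT-116 cells with endogenous class I/II HDAC activity; top concentration of the series differs between compounds; nearly all actives have a fitted effect of over 45% in size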
# Summary of the method: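 HCT-116 (wild type), 1,500 cells/well, overnight; compound 2 hr 37C 5% CO2; HDAC-Glo I/II reagent 30 min RT; luminescence readout.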
# [3] = qHTS assay to identify small molecule HDAC inhibitors - cell viability counter screen (AID 1259365); further: series mostly up to about 92 µM; nearly all actives have a fitted effect of over 50% in size
# Summary of the method: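 CellTiter-Glo luminescence (30 min, room temperature) reported viability after a 2 h compound exposure at 37 C. Cells: wild-type HCT-116, 1,500 per well, seeded the night before.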
# [4] = qHTS assay to identify small molecule agonists of the sonic hedgehog signaling (Shh) pathway - cell viability counter screen (AID 1259366); further: nearly all actives have a fitted effect of over 50% in size; further: potency means the concentration at half of the fitted maximal effect
# Summary of the method: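 Cytotoxicity counter screen: CellTiter-Fluor reagent added after 23 h compound exposure, then 1 h at 37C and fluorescence read. Cells were 3T3 Gli1-Luc, seeded 2,000 per well and dosed 4 h post-plating.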
# [5] = qHTS assay to identify small molecule antagonists of the sonic hedgehog signaling (Shh) pathway - cell viability counter screen (AID 1259367); further: nearly all actives have a fitted effect of over 55% in size; further: potency means the concentration at half of the fitted maximal effect
# Summary of the method: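 Viability was read by CellTiter-Fluor fluorescence in the same wells, reagent added 23 hr into compound treatment and incubated 1 hr at 37C. The 3T3 Gli1-Luc reporter cells (2,000/well) received conditioned medium after compound and ran 24 hr.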
# [6] = qHTS assay to identify small molecule agonists of the sonic hedgehog signaling (Shh) pathway (AID 1259368; calls by dose curve;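 further: NIH/3T3-derived 3T3Gli1-Luc cells carrying a stable Gli1-driven firefly luciferase reporter; series mostly up to about 92 µM; nearly all actives have a fitted effect of over 15% in size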)
# Summary of the method: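 Read-out: firefly luciferase luminescence from a Gli1 response element reporter stably integrated in NIH/3T3-derived 3T3Gli1-Luc cells, measured 30 min at room temperature after reagent addition. Compound exposure lasted 24 hr at 37 C, 5% CO2.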
# [7] = qHTS assay to identify small molecule antagonists of the sonic hedgehog signaling (Shh) pathway (AID 1259369; calls by dose curve; further: nearly all actives have a fitted effect of over 45% in size; further: potency means the concentration at half of the fitted maximal effect)
# Summary of the method: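 Luminescence readout: firefly Luc under Gli1 response element in 3T3Gli1-Luc cells (NIH/3T3 clone). Antagonist mode, stimulation by conditioned medium; compound exposure 24hr at 37 C, 5% CO2.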
# [8] = target: Estrogen receptor beta (Homo sapiens) (UniProt Q92731); assay: qHTS assay to identify small molecule agonists of the estrogen receptor beta (ER-beta) signaling pathway (AID 1259377; active means well fitted activation curve with a large enough effect in the signal ratio in the repeat runs, not every such curve was filed as active; the % refers to the signal ratio)
# Summary of the method: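 Ratiometric beta-lactamase FRET read-out came after 2 h substrate loading at room temperature. It followed 16 h compound treatment at 37C of GripTite HEK293T cells carrying a UAS-bla reporter, plated in 2% charcoal-stripped FBS medium.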
# [9] = target: Estrogen receptor beta (Homo sapiens) (UniProt Q92731); assay: qHTS assay to identify small molecule antagonists of the estrogen receptor beta (ER-beta) signaling pathway (AID 1259378; active means well fitted inhibition curve with a large enough effect in the signal ratio in the repeat runs, not every such curve was filed as active; the % refers to the signal ratio; further: potency means the concentration at half of the fitted maximal effect)
# Summary of the method: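 Antagonist mode: compounds added to beta-lactamase reporter HEK293T ER-beta-UAS cells stimulated with E2 (1nM final), 16 hr at 37C. LiveBLAzer B/G FRET substrate, 2 hours room temperature, fluorescence read-out.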
# [10] = qHTS assay to identify small molecule agonists of the androgen receptor (AR) signaling pathway in the presence of an antagonist - cell viability counter screen (AID 1259379); further: nearly all actives have a fitted effect of over 25% in size; further: potency means the concentration at half of the fitted maximal effect
# Summary of the method: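 Viability counter screen: CellTiter-Fluor fluorescence, measured in the same wells as the luciferase read-out. MDA-kb2 cells, 3,000/well, with nilutamide at 3.0uM final and compounds at 15 concentrations, 16 hr at 37C, 0% CO2.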
# [11] = qHTS assay to identify small molecule agonists of the estrogen receptor beta (ER-beta) signaling pathway - cell viability counter screen (AID 1259380); further: nearly all actives have a fitted effect of over 30% in size; further: potency means the concentration at half of the fitted maximal effect
# Summary of the method: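 Luminescence read-out (CellTiter-Glo, 30 min, room temp) taken in the same wells as the beta-lactamase reporter assay; ER-beta-UAS-bla HEK293T cells exposed to DMSO-dissolved compounds for 16 hr at 37C in 2% charcoal-stripped FBS medium.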
# [12] = qHTS assay to identify small molecule antagonists of the estrogen receptor beta (ER-beta) signaling pathway - cell viability counter screen (AID 1259382); further: nearly all actives have a fitted effect of over 55% in size; further: potency means the concentration at half of the fitted maximal effect
# Summary of the method: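 Luminescent ATP read-out (CellTiter-Glo, 30 min, RT) taken in the same wells as the bla reporter assay. HEK293T ER-beta-UAS-bla cells in 2% charcoal-stripped FBS were exposed to compounds with 1nM E2 for 16 hr at 37C.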
# [13] = target: Estrogen receptor (Homo sapiens) (UniProt P03372); assay: qHTS assay to identify small molecule agonists of the estrogen receptor alpha (ER-alpha) signaling pathway in the presence of an antagonist (AID 1259383; calls by dose curve; further: top concentration of the series differs between compounds; nearly all actives have a fitted effect of over 15% in size)
# Summary of the method: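 Luciferase luminescence (ONE-Glo, 30min at room temperature) measured in VM7Luc4E2 cells after 22hr compound exposure at 15 concentrations, with 10.0nM ICI-182,780 final present; cells express endogenous ER-alpha and carry four EREs upstream of luciferase.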
# [14] = qHTS assay to identify small molecule agonists or antagonists of the thyroid stimulating hormone receptor (TSHR) signaling pathway - wild type cell line counter screen (AID 1259384; calls by dose curve)
# Summary of the method: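 Counter screen in untransfected Hek293: compounds (15-point titration, triplicate) plus phosphodiesterase inhibitor Ro20-1724 added after 18 h plating; 30 min RT. Intracellular cAMP via competitive d2/cryptate immunoassay, 1 h incubation.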
# [15] = target: Thyrotropin receptor (Homo sapiens) (UniProt P16473); assay: qHTS assay to identify small molecule antagonists of the thyroid stimulating hormone receptor (TSHR) signaling pathway (AID 1259385; calls by dose curve; further: nearly all actives have a fitted effect of over 20% in size)
# Summary of the method: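 Antagonist mode: compound-treated TSHR-expressing HEK293 cells were stimulated with 1.5 ng/mL TSH (final) in presence of Ro20-1724 for 30 min at RT. HTRF cAMP detection after 1 h; each compound tested at 15 concentrations, triplicate.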
# [16] = qHTS assay to identify small molecule agonists of the estrogen receptor alpha (ER-alpha) signaling pathway in the presence of an antagonist - cell viability counter screen (AID 1259386);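 further: cells exposed to compounds for 22 h at 37 °C before the viability read; nearly all actives have a fitted effect of over 30% in size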; further: potency means the concentration at half of the fitted maximal effect
# Summary of the method: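 Read-out: CellTiter-Fluor fluorescence after 1hr reagent incubation, measured in the same wells as the luciferase readout. VM7Luc4E2 cells were exposed to 15 compound concentrations with 10.0nM ICI-182,780 for 22hr at 37C.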
# [17] = target: Progesterone receptor (Homo sapiens) (UniProt P06401); assay: qHTS assay to identify small molecule agonists of the progesterone receptor (PR) signaling pathway (AID 1346784; calls by dose curve; further: nearly all actives have a fitted effect of over 30% in size)
# Summary of the method: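 Agonist qHTS: compounds pinned onto 3,000 PR-UAS-bla HEK 293T cells per well in charcoal-stripped serum medium, 16hr at 37C, then beta-lactamase activity measured by LiveBLAzer FRET fluorescence after 2 hours at room temperature.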
# [18] = qHTS assay to identify small molecule phospholipidosis (PLD) inducers (AID 1259344; active means well fitted curve in the direction sought with a large enough effect; an effect the other way counts as inactive or inconclusive)
# Summary of the method: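 Phospholipid accumulation was scored by imaging: fixed, Hoechst-counterstained HepG2 cells stained with LipidTOX Red after 24 h compound exposure at 37 C. Read-outs were pit count and pit intensity per well or per cell, with amiodarone and DMSO controls.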
# Chain of Thyrotropin receptor (Homo sapiens) (P16473 whole entry, looked up): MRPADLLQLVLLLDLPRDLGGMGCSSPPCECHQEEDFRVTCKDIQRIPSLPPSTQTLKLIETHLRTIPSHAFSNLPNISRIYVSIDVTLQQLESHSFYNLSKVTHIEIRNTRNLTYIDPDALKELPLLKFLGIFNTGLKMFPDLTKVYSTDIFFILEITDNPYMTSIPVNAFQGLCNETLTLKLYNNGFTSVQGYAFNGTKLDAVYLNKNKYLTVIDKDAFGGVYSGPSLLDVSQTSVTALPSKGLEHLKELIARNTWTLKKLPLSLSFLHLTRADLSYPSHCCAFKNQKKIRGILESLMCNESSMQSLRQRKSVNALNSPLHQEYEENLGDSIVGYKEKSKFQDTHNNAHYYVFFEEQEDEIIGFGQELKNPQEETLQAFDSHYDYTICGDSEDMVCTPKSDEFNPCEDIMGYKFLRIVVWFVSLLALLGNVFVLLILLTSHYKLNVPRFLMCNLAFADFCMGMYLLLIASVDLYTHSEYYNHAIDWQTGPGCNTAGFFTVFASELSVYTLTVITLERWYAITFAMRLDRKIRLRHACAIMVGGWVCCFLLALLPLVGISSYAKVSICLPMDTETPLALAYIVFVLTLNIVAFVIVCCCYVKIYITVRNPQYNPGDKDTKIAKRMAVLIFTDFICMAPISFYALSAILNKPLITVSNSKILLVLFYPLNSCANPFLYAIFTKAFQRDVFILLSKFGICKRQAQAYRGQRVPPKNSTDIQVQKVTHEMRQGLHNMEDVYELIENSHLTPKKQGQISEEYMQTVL
# Chain of Progesterone receptor (Homo sapiens) (P06401 whole entry, looked up): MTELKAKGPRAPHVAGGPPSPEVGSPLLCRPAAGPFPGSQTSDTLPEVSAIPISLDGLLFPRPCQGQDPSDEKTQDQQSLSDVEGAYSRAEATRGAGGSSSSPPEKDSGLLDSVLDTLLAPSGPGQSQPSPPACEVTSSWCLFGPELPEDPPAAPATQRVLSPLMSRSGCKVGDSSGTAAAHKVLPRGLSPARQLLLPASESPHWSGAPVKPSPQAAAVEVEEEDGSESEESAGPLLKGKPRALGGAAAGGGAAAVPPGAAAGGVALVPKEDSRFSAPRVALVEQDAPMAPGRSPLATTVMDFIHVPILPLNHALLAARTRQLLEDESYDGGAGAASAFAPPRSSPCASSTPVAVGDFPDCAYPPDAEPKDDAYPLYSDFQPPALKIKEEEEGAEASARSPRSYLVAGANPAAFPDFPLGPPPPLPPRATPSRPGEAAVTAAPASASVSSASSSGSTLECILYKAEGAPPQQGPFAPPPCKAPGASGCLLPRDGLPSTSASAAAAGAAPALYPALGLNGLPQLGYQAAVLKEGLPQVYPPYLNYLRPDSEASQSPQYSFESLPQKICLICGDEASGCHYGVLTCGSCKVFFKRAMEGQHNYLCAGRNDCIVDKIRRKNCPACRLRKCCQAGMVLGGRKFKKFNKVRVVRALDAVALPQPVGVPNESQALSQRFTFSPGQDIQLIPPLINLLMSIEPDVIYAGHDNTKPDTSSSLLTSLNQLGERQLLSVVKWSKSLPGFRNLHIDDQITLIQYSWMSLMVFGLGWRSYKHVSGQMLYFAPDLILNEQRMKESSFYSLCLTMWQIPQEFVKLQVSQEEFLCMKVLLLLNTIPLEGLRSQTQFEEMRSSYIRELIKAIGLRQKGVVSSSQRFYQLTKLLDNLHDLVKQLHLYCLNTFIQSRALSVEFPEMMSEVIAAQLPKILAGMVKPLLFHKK
# Chain of Estrogen receptor (Homo sapiens) (P03372 whole entry, looked up): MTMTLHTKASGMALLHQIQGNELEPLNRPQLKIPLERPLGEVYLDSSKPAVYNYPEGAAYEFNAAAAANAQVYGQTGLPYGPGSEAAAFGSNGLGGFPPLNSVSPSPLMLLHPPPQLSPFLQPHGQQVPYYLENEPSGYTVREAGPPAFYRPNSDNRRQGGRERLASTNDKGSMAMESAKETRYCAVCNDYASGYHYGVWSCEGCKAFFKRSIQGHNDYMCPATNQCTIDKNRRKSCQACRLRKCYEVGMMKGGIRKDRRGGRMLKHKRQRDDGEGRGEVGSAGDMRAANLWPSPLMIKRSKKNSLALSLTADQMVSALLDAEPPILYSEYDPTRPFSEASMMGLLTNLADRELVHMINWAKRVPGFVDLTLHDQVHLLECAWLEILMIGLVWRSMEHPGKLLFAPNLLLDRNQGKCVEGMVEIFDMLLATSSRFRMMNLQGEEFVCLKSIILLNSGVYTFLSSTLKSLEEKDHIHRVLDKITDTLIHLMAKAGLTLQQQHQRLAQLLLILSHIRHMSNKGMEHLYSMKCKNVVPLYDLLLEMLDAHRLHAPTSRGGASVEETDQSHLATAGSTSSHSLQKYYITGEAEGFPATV
# Chain of Estrogen receptor beta (Homo sapiens) (Q92731 whole entry, looked up): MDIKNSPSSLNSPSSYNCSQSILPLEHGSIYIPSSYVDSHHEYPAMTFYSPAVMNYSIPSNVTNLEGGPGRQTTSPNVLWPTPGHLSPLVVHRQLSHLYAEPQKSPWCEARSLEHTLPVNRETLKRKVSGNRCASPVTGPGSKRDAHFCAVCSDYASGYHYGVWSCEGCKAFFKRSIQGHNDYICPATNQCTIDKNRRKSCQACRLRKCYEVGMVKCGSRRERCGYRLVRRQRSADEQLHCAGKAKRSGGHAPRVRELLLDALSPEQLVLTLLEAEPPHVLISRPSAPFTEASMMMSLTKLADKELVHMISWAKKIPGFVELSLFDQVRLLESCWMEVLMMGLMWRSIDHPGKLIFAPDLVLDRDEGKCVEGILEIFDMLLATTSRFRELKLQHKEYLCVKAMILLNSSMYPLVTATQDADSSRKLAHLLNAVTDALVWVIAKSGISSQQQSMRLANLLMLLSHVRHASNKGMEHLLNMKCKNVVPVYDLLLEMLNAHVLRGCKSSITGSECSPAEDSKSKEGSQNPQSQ
SMILES,Potency [1],Potency [2],Potency [3],Potency [4],Potency [5],Potency [6],Potency [7],Potency [8],Potency [9],Potency [10],Potency [11],Potency [12],Potency [13],outcome [14],Potency [15],Potency [16],outcome [17],Potency [18]
COC(=O)CC#N,inactive,inactive,inactive,inactive,inactive,inactive,inactive,inactive,inactive,inactive,inactive,inactive,inactive,inactive,inactive,inactive,inactive,
COc1cc(C(=O)NS(=O)(=O)c2ccccc2C)ccc1Cc1cn(C)c2ccc(NC(=O)OC3CCCC3)cc12,inactive,inactive,,,inactive,inactive,inactive,inactive,13.3 µM (active),,13.3 µM (active),,inactive,inactive,inactive,inactive,,inactive
CCCCOc1ccc(C(=O)CCN2CCCCC2)cc1,inactive,inactive,inactive,,inactive,inactive,inactive,inactive,inactive,29.8 µM (active),,inactive,inactive,inactive,,inactive,,inactive
O[C@@H](c1cc(C(F)(F)F)nc2c(C(F)(F)F)cccc12)[C@H]1CCCCN1,inactive,inactive,,29.8 µM (active),29.8 µM (active),inactive,23.7 µM (active),inactive,,,21.1 µM (active),16.8 µM (active),inactive,inactive,,inactive,,inactive
CC(C)N=C(N)/N=C(\N)Nc1ccc(Cl)cc1,inactive,inactive,inactive,,inactive,inactive,,inactive,,inactive,23.7 µM (active),,inactive,,,inactive,inactive,inactive
CSc1ccc2c(c1)N(CCC1CCCCN1C)c1ccccc1S2 (configuration not stated),54.3 µM (active) and inactive,inactive,inactive,,21.6 µM (active) and 29.8 µM (active),inactive,5.43 µM (active) and 11.9 µM (active),,,54.3 µM (active) and 29.8 µM (active),19.3 µM (active) and 18.8 µM (active),15.3 µM (active) and 13.3 µM (active),inactive,inactive,,68.3 µM (active) and inactive,,inactive
CCN(CC)CCSC(=O)C(c1ccccc1)c1ccccc1,inactive,inactive,,inactive,inactive,inactive,23.7 µM (active),inactive,inactive,inactive,29.8 µM (active),inactive,inactive,,inactive,inactive,inactive,inactive
C=C(c1ccc(C(=O)O)cc1)c1cc2c(cc1C)C(C)(C)CCC2(C)C,12.2 µM (active),inactive,inactive,inactive,inactive,inactive,inactive,,8.41 µM (active),inactive,34.4 µM (active) and 33.5 µM (active),34.4 µM (active) and 29.8 µM (active),inactive,,,inactive,,inactive
